Bioassay records as filed in PubChem.
This is a sample that favours compounds with a hit; in the whole collection about 2.4% have one here.
Pol iota inh = blocks human DNA polymerase iota activity; Pol iota fluorescent replication assay, 10 min; Potency, µM (series often up to 115 µM), hits mostly inhibitors; 390,000 compounds, 1% hits
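Pol iota at 10 nM preincubated 15 min with compounds at room temperature; reaction started with fluorescent substrate, 50 nM final. Fluorescence read kinetically at 0 and 10 min; buffer-only wells as negative control.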
L3MBTL1 inh = inhibitors of human L3MBTL1; Q9Y468; AlphaScreen L3MBTL1–H3K9me1 peptide binding; Potency, µM (doses to about 57.1 µM), most hits filed as inhibitors; 230,000 compounds, 0.66% hits; AID 485360; also: nearly all actives have a fitted effect of over 60% in size
Target sequence (Q9Y468 whole entry, looked up): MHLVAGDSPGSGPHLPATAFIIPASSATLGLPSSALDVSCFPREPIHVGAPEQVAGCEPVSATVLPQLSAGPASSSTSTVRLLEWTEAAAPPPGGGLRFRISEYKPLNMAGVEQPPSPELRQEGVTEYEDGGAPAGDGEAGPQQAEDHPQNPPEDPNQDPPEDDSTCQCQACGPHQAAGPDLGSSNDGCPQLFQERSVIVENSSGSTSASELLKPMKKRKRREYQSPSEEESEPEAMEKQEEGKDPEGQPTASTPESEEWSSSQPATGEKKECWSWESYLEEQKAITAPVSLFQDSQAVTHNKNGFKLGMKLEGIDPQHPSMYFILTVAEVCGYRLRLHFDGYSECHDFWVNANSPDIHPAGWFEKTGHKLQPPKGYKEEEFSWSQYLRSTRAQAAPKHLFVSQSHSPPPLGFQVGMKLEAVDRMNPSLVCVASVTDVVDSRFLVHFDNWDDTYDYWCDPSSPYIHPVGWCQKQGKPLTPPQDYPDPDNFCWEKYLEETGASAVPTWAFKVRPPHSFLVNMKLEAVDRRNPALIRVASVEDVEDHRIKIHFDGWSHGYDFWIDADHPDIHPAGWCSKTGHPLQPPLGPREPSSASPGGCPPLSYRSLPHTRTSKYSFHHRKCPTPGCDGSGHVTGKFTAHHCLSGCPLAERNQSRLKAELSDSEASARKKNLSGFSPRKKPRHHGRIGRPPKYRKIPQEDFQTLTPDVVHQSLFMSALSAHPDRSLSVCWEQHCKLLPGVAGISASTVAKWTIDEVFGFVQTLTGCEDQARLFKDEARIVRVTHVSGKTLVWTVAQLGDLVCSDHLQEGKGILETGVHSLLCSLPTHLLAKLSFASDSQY
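First, the protein-peptide complex forms for 30 min at room temperature (L3MBTL1 50 nM, biotinylated H3K9me1 peptide 75 nM). Next, compounds are pin-transferred and incubated 30 min. Finally, AlphaScreen beads are added and read after 30 min.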
Pol eta inh-1 = inhibitors of human DNA polymerase eta | AID 588591 | recombinant Pol eta, fluorescent DNA replication assay | Q9Y253 | Potency, µM (series often up to 114 µM), usual class: inhibitors | 390,000 compounds, 1.2% hits
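Pol eta (10 nM) was preincubated with compounds for 15 min at room temperature, after which fluorescent replication substrate (50 nM final) was added to start the reaction. Fluorescence was read kinetically at 0 and 10 min.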
Pol kappa inh-1 = blocks human DNA polymerase kappa activity | purified Pol kappa, fluorescent DNA synthesis assay, 10 min | Potency, µM (top dose mostly 107 µM), hits mostly inhibitors | 400,000 compounds, 0.53% hits | Q9UBT6 | AID 588579
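Fluorescent qHTS in 1536-well format: enzyme (10 nM) and compound sat 15 min at room temperature before 50 nM substrate (final) was added. Signal taken at 0 and 10 min; no-enzyme buffer wells were negative controls.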
Pol beta inh = DNA polymerase beta (human) inhibition; P06746; Pol beta primer extension/strand displacement, fluorescence kinetic; Potency, µM (highest dose often 114 µM), hits mostly inhibitors; 340,000 compounds, 1.3% hits
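Kinetic readout of DNA synthesis with strand displacement by Pol beta. Compound and 10 nM enzyme sit 15 min at room temperature; 50 nM substrate starts the reaction, read immediately and at 10 min.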
TbPGK inh = TbPGK inhibition, hit validation | TbPGK coupled GAPDH assay, Kinase-Glo luminescence | shares compounds with Pol kappa inh-1 | Potency, µM (highest dose often 57.5 µM), usual class: inhibitors | 500 compounds, 79% hits; also: nearly all actives have a fitted effect of over 65% in size
POLI cherry-pick = Confirm cherry-picked inhibitors of human polymerase iota | 1,500 compounds, 77% hits | shares compounds with Pol kappa inh-1 | Pol iota primer extension, TAMRA/BHQ fluorescence | Potency, µM, actives largely listed as inhibitors
Pol kappa inh-2 = Pol kappa (human) inhibition, cherry-pick confirmation; shares compounds with Pol eta inh-1; purified Pol-kappa, fluorescent strand-displacement substrate; Potency, µM, usual class: inhibitors; 920 compounds, 76% hits; AID 720501
Pol eta inh-2 = Pol eta (human) inhibition, cherry-pick confirmation | AID 720502 | shares compounds with Pol eta inh-1 | 2,600 compounds, 64% hits | Pol eta primer extension, TAMRA/BHQ fluorescence, 10 min | Potency, µM, most hits filed as inhibitors
A number is an active result; i = inactive; ? = inconclusive; nt = no result given; [ ] = dose if it differs, or a comment. Calls follow the shape of the dose curve; as a rule, active = well fitted curve in the direction sought with a large enough effect; inconclusive = small, poorly fitted or top-dose-only effect, or another doubt; inactive = no such curve, though single readings can be large; an effect the other way counts as inactive or inconclusive.

SMILES | Pol iota inh | L3MBTL1 inh | Pol eta inh-1 | Pol kappa inh-1 | Pol beta inh | POLI cherry-pick | Pol eta inh-2 | others
O=C1CSC(=S)N1/N=C/c1ccc2c(c1)OCCO2 | ? | nt | i | i | i | nt | nt
CC(C)(C)Cc1c(-c2ccc(F)cc2)nc2ccc(Cl)cn12 | nt | nt | i | nt | nt | nt | nt
c1ccc(CN(CCN2CCOCC2)Cc2ccccc2)cc1 | i | nt | i | i | nt | nt | nt
Cc1cc(C)c(S(=O)(=O)/N=C2\C=C(Nc3ccc(C(=O)O)cc3)C(=O)c3ccccc32)c(C)c1 | 14µM | nt | 11µM | 89µM | 22µM | 67 | 17
COc1ccc(S(=O)(=O)Nc2cc(Sc3ncn[nH]3)c(O)c3ccccc23)cc1 | 5.01µM | nt | nt | ? | 22.4µM | 42.3 | ?
CCc1ccc(C2CC(=O)c3c([nH]c(C(=O)OCC4CCCCC4)c3C)C2)cc1 (configuration not stated) | i | nt | i | i | i | nt | nt
O=C(O)C1Nc2c(Cl)cc(Cl)c(Cl)c2C2C=CCC12 (configuration not stated) | 10µM | nt | 14.1µM | 28.2µM | nt | 21.2 | 23.9
COc1cccc(CNC(=O)c2oc3ccc4c(c3c2C)C(=O)CC(C)(C)O4)c1OC | i | nt | nt | i | i | nt | nt
CC(=O)c1c(C)[nH]c(C(=O)COC(=O)c2ccc3c(=O)n4c(nc3c2)CCC4)c1C | i | i | i | i | i | nt | nt
O=C(OCC(=O)c1ccc[nH]1)c1ccc(Br)cc1 | i | i | i | i | nt | nt | nt
O=C(Nc1ccc(-c2nc3ncccc3o2)cc1)c1ccc([N+](=O)[O-])o1 | ? | nt | 11µM | i | 50µM | 75 | 76
NS(=O)(=O)c1ccc(NC(=O)C2Cc3ccccc3CN2C(=O)c2ccco2)cc1 (configuration not stated) | 20µM | nt | 20µM | 79.4µM | 28.2µM | ? | 67.5
O=C(NCc1nc2ccccc2[nH]1)c1ccc(S(=O)(=O)N2CCOCC2)cc1 | i | i | i | i | i | nt | nt | TbPGK inh=i
Cc1ccc(C(=O)NNC(=O)CSc2nnc3c(n2)[nH]c2ccc(F)cc23)cc1 | i | i | 79µM | i | 5µM | 19 | ? | Pol kappa inh-2=19
CCc1sc(C(=O)NCCc2ccc(S(N)(=O)=O)cc2)cc1C | ? | nt | i | i | i | nt | nt
CC(=O)Nc1sc2c(c1-c1nc3ccccc3s1)CNC2 | nt | nt | nt | nt | nt | nt | ?
Cc1cc(C(F)F)nn1CC(=O)NC1C(=O)N2C(C(=O)O)=C(CSc3nnnn3C)CSC12 (configuration not stated) | ? | nt | 28.2µM | i | 12.6µM | nt | ? | TbPGK inh=i
COc1ccc(OC)c(NC(=O)CN(c2ccccc2OC)S(=O)(=O)c2ccc(C)cc2)c1 | i | nt | ? | i | i | nt | nt
Cc1cccc2cc(C(c3nnnn3C(C)(C)C)N(Cc3ccco3)CC3CCCO3)c(=O)[nH]c12 (configuration not stated) | 16µM | ? | 7.9µM | 45µM | 32µM | 17 | 19 | TbPGK inh=1.8µM
O=C(O)COc1ccccc1/C=N/NC(=O)/C(=C\c1ccc2c(c1)OCO2)NC(=O)c1ccccc1 | ? | nt | ? | i | i | 42 | ?
COc1ccc(C(=O)c2cn(CC(=O)Nc3ccc4c(c3)OCCO4)c3ccc(OC)cc3c2=O)cc1 | 14µM | nt | ? | ? | 8.9µM | 7.5 | ? | Pol kappa inh-2=6
CCCc1cc(=O)n(-c2nc3ccccc3s2)[nH]1 | ? | i | i | i | ? | nt | nt
Cc1ccccc1OCC(=O)NCC(=O)OCC(=O)c1ccc(-c2ccccc2)cc1 | i | nt | nt | i | nt | nt | nt
Cc1ccc(-c2nc(CS(=O)CC(=O)NCCc3ccc(Cl)cc3)c(C)o2)cc1 (configuration not stated) | i | nt | i | i | i | nt | nt
CCCCN(CC)CCCNC(=O)CCN1N=C(c2ccc(OC)cc2)CCC1=O | i | nt | i | i | i | nt | nt
SMILES | Pol iota inh | L3MBTL1 inh | Pol eta inh-1 | Pol kappa inh-1 | Pol beta inh | POLI cherry-pick | Pol eta inh-2 | others
NC(=O)c1c(NC(=O)C2CC=CCC2C(=O)O)sc2c1CCCCC2 (configuration not stated) | i | nt | 56.2µM | i | 20µM | nt | nt | TbPGK inh=13µM
CS(=O)(=O)N1N=C(c2ccco2)CC1c1ccco1 (configuration not stated) | ? | ? | 22µM | 79µM | ? | 53 | 30 | Pol kappa inh-2=19
O=S(=O)(O)c1ccc(O)c2cc(Nc3ccccc3)ccc12 | ? | nt | 0.79µM | 2.8µM | nt | 0.67 | 0.76 | TbPGK inh=0.65µM;Pol kappa inh-2=0.53
COc1ccc(/C=C2\C(=O)NC(=S)N2C(=O)c2ccc(F)cc2)cc1 | ? | ? | 25µM | i | 14µM | 84 | ? | Pol kappa inh-2=67
CCOc1cc(/C=C2/C(=N)N3N=C(C)SC3=NC2=O)ccc1OS(=O)(=O)c1ccc(C)cc1 | ? | nt | ? | i | i | nt | nt
O=C(O)/C=C/c1ccc(S(=O)(=O)Nc2ccc(C(=O)NCC(=O)O)cc2)cc1 | ? | i | 18µM | ? | i | nt | ?
COc1ccc(C2=Nn3c(nnc3-c3ccccc3OC)SC2)cc1OC1CCOC1 (configuration not stated) | i | i | i | 45µM | nt | nt | nt | Pol kappa inh-2=4.2
O=C(O)CSc1cc(NS(=O)(=O)c2ccc(Cl)cc2)c2ccccc2c1O | 3.16µM | nt | 20µM | i | 79.4µM | 84.4 | 75.7 | Pol kappa inh-2=67
COc1ccc(-c2c(C)nn3c4c(cnc23)C(=O)CC(c2ccc(C)cc2)C4)cc1 (configuration not stated) | i | nt | i | i | i | nt | nt
O=C1c2cc(O)c(O)cc2OC(c2ccc(O)c(O)c2)C1O (configuration not stated) | 3.2µM | nt | 14µM | 8.9µM | nt | 38 | 27 | Pol kappa inh-2=19
CC(=O)OCC1=C(C(=O)O)N2C(=O)C(NC(=O)C(C)Cn3nc(C)c(Cl)c3C)C2SC1 (configuration not stated) | ? | nt | 22.4µM | ? | ? | nt | 47.8 | TbPGK inh=16.3µM
Cc1cc2oc(C(=O)Nc3ccc(S(=O)(=O)N(C)c4ccccc4)cc3)cc(=O)c2cc1C | i | nt | i | i | i | nt | nt
O=C(CCS(=O)(=O)c1ccc(Br)cc1)Nc1ccc(F)cc1F | i | nt | i | i | i | nt | nt
Cn1nc(-c2cccnc2)nc2c(=O)n(C)c(=O)nc1-2 | i | nt | nt | i | nt | 1.68 | 2.39
CCOC(=O)C1Nc2ccc(C)cc2C2C=CCC12 (configuration not stated) | ? | nt | i | i | nt | nt | nt
CCc1ccccc1NC(=O)c1ccc(Cn2nc(N3CCN(c4ccccc4)CC3)ccc2=O)o1 | 79.4µM | nt | i | ? | 15.8µM | ? | 75.7 | Pol kappa inh-2=33.6
CC(/C=C/c1ccco1)=N/NC(=O)CNc1ccccc1C | i | nt | i | i | ? | nt | nt
CCN1CCC(N(Cc2ccc3c(c2)OCO3)C(=O)Nc2cc(Cl)ccc2C(=O)OC)CC1 | i | nt | i | i | i | nt | nt
Cc1cc(Cl)ccc1NC(=O)Cn1nc(C)c2c(C)n(-c3ccccc3)nc2c1=O | 50µM | nt | nt | ? | 40µM | 75 | ? | Pol kappa inh-2=47
Cc1ccc(OCC(=O)N/N=C/c2cccn2C)cc1C | i | i | i | i | i | nt | nt
